“And” between values parts separate entries of the source, which are not always exact repeats. Equal values may be shown once. Results filed as inconclusive are left out. Some structures have more than one record in an assay (separate samples or runs), and their calls can disagree. The source made the active and inactive calls. The rule behind the calls is not given here.
Assay: qHTS assay to identify small molecule antagonists of the estrogen related receptor signaling pathway with the pleiotropic PPARgamma coactivator (PGC) from Tox21 10K library (AID 1224841); note: actives are mostly falling curves and most rising ones were filed inactive; nearly all actives have a fitted effect of over 50% in size
Details: PGC/ERR reporter cell line, ONE-Glo luciferase, 18 h; series mostly up to 92.4 µM
Source text: U.S. Tox21 Program National Center for Advancing Translational Sciences [NCATS] NIH Chemical Genomics Center [NCGC] U.S. Environmental Protection Agency [EPA] National Institutes of Environmental Health Sciences [NIEHS] National Toxicology Program [NTP] U.S. Food and Drug Administration [FDA] Tox21 Assay Overview: Estrogen related receptors (ERRs), the first orphan nuclear receptors discovered, play an important role in the control of cellular energy metabolism. ERRs are required for high-energy production in response to the environmental challenges. The pleiotropic PPARgamma coactivator (PGC) is a major partner of ERR and a key regulator in energy homeostasis. Together they have been implicated in the etiology of metabolic disorders such as Type 2 diabetes and metabolic syndrome. ERR-alpha was also identified as an adverse marker for breast cancer progression; ERR-alpha-positive tumors have a poor prognosis. To screen and to identify environmental compounds that perturb the ERR and PGC/ERR signaling pathways could provide valuable information for potential therapeutic or preventive measures in the treatment of metabolic disease. For identifying PGC/ERR antagonists, PGC/ERR cell line (provided by NTP) has been used to screen Tox21 10K library.
Tox21 Assay Protocol Summary: The PGC/ERR cells were dispensed at 2,000 cells/5 ul/well in 1536-well white plates using a Multidrop dispenser. After the assay plates were incubated at a 37 C/5% CO2 incubator for 6 hours, 23 nL of compounds dissolved in DMSO, positive and negative controls or DMSO only was transferred to the assay plate by a pin tool. The plates were incubated at 37 C for 18 hours. 4 ul/well of One-Glo reagent was added into the assay plates using a Flying Reagent Dispenser. After 30-minute incubation at room temperature, the luminescence intensity in the plates was measured using a ViewLux plate reader.
Potency is the fitted concentration of half-maximal effect.

Q: Which Potency does the source give for `C[C@H](CCC(=O)O)[C@H]1CC[C@H]2[C@@H]3CC[C@@H]4C[C@H](O)CC[C@]4(C)[C@H]3CC[C@]12C` here?
A: 68.3 µM (active)

Q: For `Cc1onc(-c2c(Cl)cccc2Cl)c1C(=O)N[C@@H]1C(=O)N2[C@@H]1SC(C)(C)[C@@H]2C(=O)O`, which Potency is on record?
A: inactive

Q: With `O=C1c2ccccc2Cc2ccccc21` as the compound, how does the Potency read?
A: inactive

Q: For `CC(C)(C)C(=O)OCOC(=O)[C@@H]1N2C(=O)[C@@H](NC(=O)[C@H](N)c3ccccc3)[C@H]2SC1(C)C`, which Potency is on record?
A: inactive

Q: For `N/C(=N\N=C\c1ccc(Cl)cc1)N/N=C/c1ccc(Cl)cc1`, which Potency is on record?
A: inactive

Q: For `CC[C@@]1(O)C(=O)OCc2c1cc1n(c2=O)Cc2c-1nc1ccccc1c2/C=N/OC(C)(C)C`, which Potency is on record?
A: 4.73 µM (active)

Q: With `COc1ccc(-c2ccc3cc(C(=O)O)ccc3c2)cc1C12CC3CC(CC(C3)C1)C2` as the compound, how does the Potency read?
A: inactive

Q: For `CSc1ccc(/C=C2/C(C)=C(CC(=O)O)c3cc(F)ccc32)cc1`, which Potency is on record?
A: inactive

Q: Which Potency does the source give for `CC1=C(C(=O)OC(C)C)C(c2cccc([N+](=O)[O-])c2)C(C(=O)OC2CN(C(c3ccccc3)c3ccccc3)C2)=C(N)N1` (stereo not given) here?
A: 26.6 µM (active)

Q: For `NNc1nc(-c2ccc(N)cc2)cs1`, which Potency is on record?
A: 61.1 µM (active)

Q: For `CCc1cc(Cc2cc(CC)cc(C(C)(C)C)c2O)c(O)c(C(C)(C)C)c1`, which Potency is on record?
A: 27.3 µM (active)

Q: With `NNc1nc(-c2ccccc2)cs1` as the compound, how does the Potency read?
A: inactive

Q: Which Potency does the source give for `CCCCCOc1ccccc1/C(=C\SC)n1ccnc1` here?
A: 15 µM (active)

Q: Which Potency does the source give for `Nc1cc(C(F)(F)F)ccc1S` here?
A: 29.8 µM (active)

Q: For `Oc1ccc2cc(SSc3ccc4cc(O)ccc4c3)ccc2c1`, which Potency is on record?
A: 48.6 µM (active) and 43.3 µM (active)

Q: For `CN(C)C(=O)C1(N2CCCCC2)CCN(CC[C@@]2(c3ccc(Cl)c(Cl)c3)CN(C(=O)c3ccccc3)CCO2)CC1`, which Potency is on record?
A: 50.9 µM (active)

Q: With `Nc1c2ccccc2nc2ccccc12` as the compound, how does the Potency read?
A: 53.8 µM (active) and inactive

Q: With `COc1cccc2c1C(=O)c1c(O)c3c(c(O)c1C2=O)C[C@@](O)(C(=O)CO)C[C@@H]3O[C@H]1C[C@H](N)[C@H](O[C@@H]2CCCCO2)[C@H](C)O1` as the compound, how does the Potency read?
A: inactive

Q: Which Potency does the source give for `O=S1(=O)CC(Cl)(Cl)C(Cl)(Cl)C1` here?
A: 13.7 µM (active)

Q: For `CCCCCCOC(=O)c1ccc(O)cc1`, which Potency is on record?
A: inactive

Q: For `COc1c(C)c2c(c(O)c1C/C=C(\C)CCC(=O)O)C(=O)OC2`, which Potency is on record?
A: 2.66 µM (active)

Q: For `CC[C@H]1O[C@]2(CC[C@@H]1C)C[C@@H]1C[C@@H](C/C=C(\C)C[C@@H](C)/C=C/C=C3\CO[C@@H]4[C@H](O)C(C)=C[C@@H](C(=O)O1)[C@]34O)O2`, which Potency is on record?
A: 19.2 µM (active)

Q: For `COc1cc(/C=C/C(=O)O[C@H]2CC[C@]34C[C@]35CC[C@]3(C)[C@@H]([C@H](C)CCC=C(C)C)CC[C@@]3(C)[C@@H]5CC[C@H]4C2(C)C)ccc1O`, which Potency is on record?
A: inactive

Q: For `C/C=C(\C)C(=O)OCc1ccccc1`, which Potency is on record?
A: inactive

Q: With `N#CC1(c2ccc(F)cc2)CCC(=O)CC1` as the compound, how does the Potency read?
A: inactive

Q: Which Potency does the source give for `NC(=O)N1C(=O)C(C(=O)c2cc(Cl)cs2)c2cc(F)c(Cl)cc21` (stereo not given) here?
A: 38.6 µM (active)

Q: Which Potency does the source give for `CC(C)CCCCCCCCCCCCCCC(=O)O` here?
A: inactive

Q: Which Potency does the source give for `CCc1cc(Cc2cc(CC)c(N)c(CC)c2)cc(CC)c1N` here?
A: 21.7 µM (active)

Q: With `Nc1nc2ccccc2n1Cc1ccc(F)cc1` as the compound, how does the Potency read?
A: inactive

Q: With `C=CC(=O)OCCn1c(=O)n(CCOC(=O)C=C)c(=O)n(CCOC(=O)C=C)c1=O` as the compound, how does the Potency read?
A: 15.4 µM (active)

Q: With `Cc1cc(N)c(S(=O)(=O)O)cc1Cl` as the compound, how does the Potency read?
A: inactive

Q: For `Cc1cc2c(cc1C(F)(F)F)N(C(=O)Nc1ccc(Oc3cccnc3C)nc1)CC2`, which Potency is on record?
A: 7.81 µM (active)

Q: For `CC(=O)N1CCN(c2ccc(OC[C@H]3CO[C@](Cn4ccnc4)(c4ccc(Cl)cc4Cl)O3)cc2)CC1`, which Potency is on record?
A: 27.3 µM (active)

Q: For `O=C(O)c1ccc(Cl)c(Cl)c1`, which Potency is on record?
A: inactive

Q: Which Potency does the source give for `CCCCC(CC)COP(=O)(O)OCC(CC)CCCC` (stereo not given) here?
A: 27.4 µM (active) and 21.7 µM (active)

Q: Which Potency does the source give for `O=c1[nH]sc2ccccc12` here?
A: 27.3 µM (active)

Q: With `COc1ccc(CN2CCN(C(c3ccc(F)cc3)c3ccc(F)cc3)CC2)c(OC)c1OC` as the compound, how does the Potency read?
A: 11.9 µM (active)

Q: Which Potency does the source give for `Cc1cccc2c1cc1ccc3cccc4ccc2c1c34` here?
A: inactive

Q: For `CCN(CCC#N)c1ccc(N=Nc2c(Cl)cc([N+](=O)[O-])cc2Cl)cc1`, which Potency is on record?
A: inactive

Q: For `O=C(c1ccc(F)cc1)C1CCN(CCn2c(=O)[nH]c3ccccc3c2=O)CC1`, which Potency is on record?
A: inactive

Source: PubChem BioAssay (Tox21)
